Screens: PubChem BioAssay, several laboratories
GAA850 FXN act: FXN promoter activators, primary screen, cell-based, luciferase luminescence, HEK293 lucGAA850; 360,000 tested, 0.56% active; HEK293 lucGAA850 FXN promoter luciferase reporter, 24 h; percent of 10 µM SAHA response; AID 540364, 2011; activation, % at 6 µM;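 active means activation above the average of all compounds screened plus 3 SD, cutoff fixed separately per campaign, cut at about 7.5% in these data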;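 further: 0% = DMSO wells and 100% = 10 µM SAHA wells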
HSF1 activator: HSF-1 activators, primary screen, NIH3T3-HGL cells, MG132 stress, luminescence, single point. AID 504408, 2011. 300,000 tested, 1.7% active. activation, % at 9 µM. NIH3T3-HGL HSF-1 luciferase reporter, 8 h; 100% = twice DMSO control signal;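 active means mean replicate activation of at least 50% with a set share of replicates each reaching 50%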;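 further: 0% = median of the neutral control wells and 100% = twice that signal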
DAX1 inh: DAX1 (NR0B1) inhibitors, primary screen, cell-based, HEK293, Gal4-DAX1, luciferase luminescence; inhibition, % at 6.75 µM; HEK293 Gal4-DAX1 luciferase reporter; 340,000 tested, 0.99% active; AID 504766, 2011;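 active means inhibition above the mean over all tested compounds plus 3 SD, cut at about 4.2% in these data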;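 further: 0% = DAX1-transfected cells with DMSO and 100% = empty-vector control cells with DMSO; inhibition shows as a rise in luminescence from relieved DAX1 repression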
Target sequence (P51843 207-470 limits assumed): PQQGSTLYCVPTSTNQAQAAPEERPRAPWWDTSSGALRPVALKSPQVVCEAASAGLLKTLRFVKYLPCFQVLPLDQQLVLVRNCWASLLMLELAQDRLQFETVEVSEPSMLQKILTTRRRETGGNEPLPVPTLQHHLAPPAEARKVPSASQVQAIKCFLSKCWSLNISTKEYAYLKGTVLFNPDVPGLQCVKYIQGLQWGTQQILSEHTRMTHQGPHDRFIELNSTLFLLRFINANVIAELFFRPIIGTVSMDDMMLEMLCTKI
HSF1 inhib: HSF1 inhibitors in luciferase reporter cells, primary screen, cell-based, NIH3T3, luminescence. NIH3T3-HGL HSE-luciferase, MG132-induced, luminescence 8 h; hits give low values. activity change, negative = inhibition, % at 7.5 µM (by protocol). 300,000 tested, 0.77% active. AID 2098, 2009;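 active means more than half of replicate wells show activity change below -50%, luminescence cut by over half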;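 further: luciferase reports HSF-1 transcriptional activity via heat shock element; 0% = median of DMSO wells and -100% = zero luminescence signal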
HSP90 inh: HSP90 inhibitors, primary screen, cell lysate, luminescence; Heat shock protein HSP 90 (rabbit reticulocyte lysate; luciferase refolding); Rabbit reticulocyte lysate, luciferase refolding luminescence, 3 h; inhibition, % at 5.6 µM; 290,000 tested, 0.91% active;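 active means inhibition above the screen-wide mean plus 3 SD, computed separately per campaign, cut at about 16% in these data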;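 further: 0% = DMSO wells and 100% = 60 µM geldanamycin wells; inhibitors lower the luminescence because luciferase stays unfolded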
AHR act: AHR activators, primary screen, cell-based, luminescence, luciferase reporter, human | AHR-responsive luciferase reporter cells | activation, % at 5 µM | 320,000 tested, 2.5% active; in the data active means activation above about 47%;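 further: 0% = vehicle wells and 100% = reference agonist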
Numbers without * were called inactive; · = not tested or not shown. The list is not random: actives were taken first. Their share in the collection is about 5.9%.

SMILES	GAA850 FXN act	HSF1 activator	DAX1 inh	HSF1 inhib	HSP90 inh	AHR act
C=C(C)c1cccc(C(C)(C)NC(=O)Nc2nncs2)c1	0.9	7.9	4.8*	4.4	1.5	9.7
C/C(C=O)=C/c1ccccc1	-0.7	·	0.7	·	·	-2.1
O=c1c2ccccc2[nH]c(=S)n1CCN1CCc2ccccc2C1	0.1	2.1	4.3*	9.6	0.5	35.0
Cc1ccc(C)c(NC(=O)CN2C(=O)NC(C)(c3ccc4c(c3)OCCO4)C2=O)c1 (stereo unspecified)	1.9	·	0.0	·	·	1.1
Cn1nc(-c2ccccc2)nc1-c1ccccc1	7.2	18.5	1.8	14.8	·	48.3*
COCOCCn1cc(CN2CCS(=O)(=O)N(Cc3ccc(-c4ccc(OC)cc4)cc3)C(C)C2=O)nn1 (stereo unspecified)	-0.3	·	-1.2	·	·	·
Cc1ccc(S(=O)(=O)CCc2nc3ccccc3[nH]2)cc1	0.0	-11.6	-0.6	-0.5	-1.3	5.1
CC1CCCCC1NC(=O)C1CCC(CNS(=O)(=O)c2ccccc2)CC1 (stereo unspecified)	1.9	20.6	0.0	2.4	-1.8	-0.1
CC(C)(C)c1ccccc1NC(=O)c1cc(-c2ccncc2)nc2ccccc12	-2.0	·	0.7	·	·	52.5*
C=CC(=O)Nc1ccc(Nc2nc(NC3CCC(N(C)C)CC3)nc3c2ncn3C(C)C)cc1 (stereo unspecified)	-13.2	·	-5.2	·	·	-4.0
Cc1cccn2cc(CSc3nnc(Nc4ccc(C(C)C)cc4)s3)nc12	2.1	·	-1.1	·	2.5	10.8
O=C1CC(c2ccccc2)Oc2cc(O)cc(O)c21 (stereo unspecified)	1.5	-3.3	-0.2	1.9	·	-1.6
Cc1nc2ccc(Br)cc2c2c1CC(CBr)O2 (stereo unspecified)	4.1	-17.9	-0.7	-11.6	-0.8	5.8
COc1ccccc1C(=O)NC(=O)COC(=O)c1ccc(Br)o1	-0.9	·	0.7	·	·	·
Cc1cc(NC(=O)c2ccc3c(c2)OCO3)no1	1.0	12.6	0.7	5.8	5.7	35.7
COc1cc(-c2csc(C)n2)ccc1O	-1.2	-0.5	4.3*	-5.8	2.1	2.0
COc1ccc(-c2ccc(-c3noc(-c4ccccc4)n3)c(OC)n2)cc1	-0.8	11.8	0.1	6.8	0.5	-0.8
O=C1CCCC2=C1C(c1ccc(OS(=O)(=O)c3ccc(Cl)cc3)cc1)C1=C(CCCC1=O)O2	-0.8	16.5	7.2*	12.7	0.3	-1.0
O=C(Cn1c(O)c(/C=C2\C=Nc3ccccc32)sc1=O)N1CCOCC1	-0.4	-16.7	-2.2	-16.1	2.0	1.1
COc1ccc(NC(=O)c2oc3ccccc3c2NC(=O)c2ccco2)c(OC)c1	4.4	-8.9	0.8	-4.7	3.9	45.2
CCOc1ccc(Br)cc1C(=O)N/N=C/c1cccnc1	-0.9	-9.8	-0.6	-6.5	4.6	66.5*
CNc1ncc(C(=O)c2ccccc2)s1	5.1	57.5*	1.4	28.4	-6.8	5.8
CCN(CC)C(=O)c1nc[nH]c1C(=O)N1CCN(c2ccccc2)CC1	0.2	·	0.9	·	·	0.8
CCCCN1C(=O)/C(=C/C=C2\SCCN2C)SC1=S	9.8*	24.3	2.9	-0.4	-2.7	·
COC(=O)c1c(-c2ccc(C)cc2)csc1NC(=O)c1c(-c2ccccc2)noc1C	·	26.0	·	7.8	-0.7	2.2
SMILES	GAA850 FXN act	HSF1 activator	DAX1 inh	HSF1 inhib	HSP90 inh	AHR act
Cc1cc2c(cc(C(=O)OCC(=O)NC3CCCCC3)n2C)o1	2.5	·	-0.2	·	·	·
O=C(Oc1ccc2c(c1)OCO2)c1cc2c(s1)CCC2	-0.1	80.8*	-0.2	32.8	3.3	3.8
CC(C)(C)NC1=NCCNC(c2ccccc2)=C1	2.0	·	1.4	·	·	·
Cc1c(Cl)cccc1NC(=O)Nc1cnccn1	1.8	-72.1	-0.2	-64.2*	-5.5	25.8
Cc1ccc(NCCC(=O)c2cccs2)cc1	6.5	13.1	2.5	17.4	7.4	4.2
CC(=O)c1cccc(NC(=S)NC(=O)c2ccccc2Cl)c1	1.1	17.1	-0.2	14.6	7.9	16.8
CN1/C(=C\C(=O)c2cccs2)Sc2ccccc21	-0.6	34.0	1.5	20.6	3.1	77.0*
Cc1cc(C)c2nc(C(F)(F)F)c(C#N)c(N)c2c1	-2.4	-67.7	0.6	-62.0*	-3.1	12.4
CCOC(=O)c1ccc(NC(=O)CSc2nnc(CNc3ccc(OC)cc3)n2C)cc1	-1.7	-23.0	0.1	-13.1	-5.2	59.0*
N#Cc1c(SCC(=O)Nc2ccc(Cl)cc2Cl)sc2c(O)cc(=O)[nH]c12	0.4	-8.3	1.4	0.9	3.1	7.3
Nc1cc(-c2nc3ncccc3o2)ccc1Cl	4.8	-0.1	2.3	-1.4	1.3	59.0*
COc1cc2c3c(c1OC)C1(C=CC(=O)C=C1)CC3N(C(=O)c1ccccc1)CC2 (stereo unspecified)	-1.6	55.0*	0.6	24.9	4.9	1.6
CC(=O)Nc1ccc(C(=O)Nc2ccc(S(=O)(=O)NCC3CCCO3)cc2)cc1 (stereo unspecified)	-0.2	-27.1	0.3	-12.2	-2.6	0.7
COc1ccccc1NC(=S)N1CCC(c2nc3cc(C)c(C)cc3[nH]2)CC1	3.4	-22.3	-0.1	-1.0	1.5	52.0*
COc1cc(/C=C2/CCc3ccccc3C2=O)cc(OC)c1OC	4.8	72.6*	-1.9	42.9	1.5	8.0
O=C(c1ccc2nccnc2c1)N1CCCC(Nc2ccc(F)c(F)c2)C1 (stereo unspecified)	0.8	59.3*	0.1	21.7	7.3	2.3
Cn1c(SCC(=O)NCc2ccc3c(c2)OCO3)ncc(C(=O)Nc2ccc(F)cc2)c1=O	0.2	-12.9	1.2	-4.5	·	48.6*
COc1ccc2[nH]c3c(N4CCc5ccccc5C4)ncnc3c2c1	-0.3	64.5*	-7.5	71.4	-4.9	58.4*
